Read-out in assay [1]: flavin-containing dimethylaniline monooxygenases 3 (FMO3), FMO3 (gene 2328)
The assay can be described thus: LTEA_HepaRG_FMO3: Life Technologies and Expression Analysis (LTEA) Assay for flavin-containing dimethylaniline monooxygenases 3 (FMO3) using HepaRG (AID 2283453). As to conditions: mRNA level, 48 h; actives raise or lower the signal. The essentials:
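Differentiated HepaRG cells in serum-free induction medium, exposed 48 h in duplicate to 8 half-log concentrations up to 100 uM in 0.5% DMSO. FMO3 mRNA by qRT-PCR, normalized to ACTB, GAPDH, POLR2A; bidirectional fit vs DMSO.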

Read-out in assay [2]: Cytochrome P450 (CYP1A1), CYP1A1 (gene 1543)
The assay can be described thus: LTEA_HepaRG_CYP1A1: Life Technologies and Expression Analysis (LTEA) Assay for Cytochrome P450 (CYP1A1) using HepaRG (AID 2283454). Conditions: mRNA level, 48 h; actives raise or lower the signal. In outline:
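Differentiated human HepaRG cells, after 48 h plating, exposed in duplicate for 48 h in serum-free induction medium to 8 half-log concentrations up to 100 uM in 0.5% DMSO. CYP1A1 mRNA by qRT-PCR, normalized to ACTB/GAPDH/POLR2A; bidirectional fit versus DMSO.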

Read-out in assay [3]: CFLAR gene, CFLAR (gene 8837)
The assay can be described thus: LTEA_HepaRG_CFLAR: Life Technologies and Expression Analysis (LTEA) Assay for CFLAR gene using HepaRG (AID 2283455). Conditions: mRNA level, 48 h; actives raise or lower the signal. The essentials: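 HepaRG, 48 h exposure, 8-pt conc-response (100 uM top, half-log), 0.5% DMSO vehicle, duplicates. CFLAR expression by qRT-PCR; ACTB/GAPDH/POLR2A normalization; gain or loss fit vs DMSO baseline.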

Read-out in assay [4]: Forkhead box O1 (FOXO1), FOXO1 (gene 2308)
Nature of the assay: LTEA_HepaRG_FOXO1: Life Technologies and Expression Analysis (LTEA) Assay for Forkhead box O1 (FOXO1) using HepaRG (AID 2283456). Conditions: mRNA level, 48 h; actives raise or lower the signal. The essentials: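 Readout is FOXO1 transcript level by multiplexed qRT-PCR against three housekeeping genes, curve-fitted in both directions relative to 0.5% DMSO vehicle. Human HepaRG cultures received chemicals for 48 h, up to 100 uM in half-log steps.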

Read-out in assay [5]: growth arrest and DNA damage 45 (GADD45A), GADD45A (gene 1647)
The assay can be described thus: LTEA_HepaRG_GADD45A: Life Technologies and Expression Analysis (LTEA) Assay for growth arrest and DNA damage 45 (GADD45A) using HepaRG (AID 2283458). As to conditions: mRNA level, 48 h; actives raise or lower the signal. In outline:
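Cells plated and cultured 48 h, switched to serum-free induction medium, then dosed for 48 h (100 uM top, half-log dilutions, 0.5% DMSO). RNA was isolated and transcript measured by Fluidigm qRT-PCR.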

Read-out in assay [6]: Forkhead box O3 (FOXO3), FOXO3 (gene 2309)
The assay can be described thus: LTEA_HepaRG_FOXO3: Life Technologies and Expression Analysis (LTEA) Assay for Forkhead box O3 (FOXO3) using HepaRG (AID 2283459). As to conditions: mRNA level, 48 h; actives raise or lower the signal. The essentials: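 HepaRG, 48 h post-dose; 8 conc., half-log from 100 uM, 0.5% DMSO, duplicates; serum-free induction medium. Readout: FOXO3 mRNA, TaqMan qRT-PCR, housekeeping-normalized. Bidirectional curve fit vs DMSO baseline.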

Read-out in assay [7]: ABC Transporter (ABCB1), ABCB1 (gene 5243)
Nature of the assay: LTEA_HepaRG_ABCB1: Life Technologies and Expression Analysis (LTEA) Assay for ABC Transporter (ABCB1) using HepaRG (AID 2283460). Conditions: mRNA level, 48 h; actives raise or lower the signal. The essentials: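 Expression of ABCB1 was quantified by qRT-PCR against three housekeeping genes after human HepaRG cultures received test chemicals for 48 hours. Concentrations spanned eight half-log steps topping at 100 uM in 0.5% DMSO; gain or loss of signal was fitted relative to vehicle.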

Read-out in assay [8]: growth arrest and DNA damage 45 (GADD45B), GADD45B (gene 4616)
Nature of the assay: LTEA_HepaRG_GADD45B: Life Technologies and Expression Analysis (LTEA) Assay for growth arrest and DNA damage 45 (GADD45B) using HepaRG (AID 2283461). Conditions: mRNA level, 48 h; actives raise or lower the signal. The essentials: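 Differentiated human HepaRG cells in serum-free induction medium exposed 48 h in duplicate to eight concentrations, top 100 uM, half-log steps, 0.5% DMSO. GADD45B mRNA by TaqMan qRT-PCR, normalized to ACTB, GAPDH, POLR2A; bidirectional fit versus DMSO.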

Read-out in assay [9]: ABC Transporter (ABCC3), ABCC3 (gene 8714)
Nature of the assay: LTEA_HepaRG_ABCC3: Life Technologies and Expression Analysis (LTEA) Assay for ABC Transporter (ABCC3) using HepaRG (AID 2283462). Conditions: mRNA level, 48 h; actives raise or lower the signal. In outline:
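Differentiated human HepaRG cells exposed 48 h in serum-free induction medium, 0.5% DMSO vehicle, 8-point half-log series to 100 uM in duplicate. ABCC3 mRNA by qRT-PCR, normalised to ACTB, GAPDH, POLR2A; bidirectional fit vs DMSO.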

Read-out in assay [10]: ABC Transporter (ABCB11), ABCB11 (gene 8647)
Nature of the assay: LTEA_HepaRG_ABCB11: Life Technologies and Expression Analysis (LTEA) Assay for ABC Transporter (ABCB11) using HepaRG (AID 2283463). Conditions: mRNA level, 48 h; actives raise or lower the signal. The essentials:
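ABCB11 transcript levels are read by Fluidigm TaqMan qRT-PCR after 48 h chemical treatment of human HepaRG cells. Concentrations span 100 uM downward in half-log steps with 0.5% DMSO; gain or loss is fitted against DMSO controls.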

Read-out in assay [11]: ABC Transporter (ABCC2), ABCC2 (gene 1244)
Nature of the assay: LTEA_HepaRG_ABCC2: Life Technologies and Expression Analysis (LTEA) Assay for ABC Transporter (ABCC2) using HepaRG (AID 2283464). Conditions: mRNA level, 48 h; actives raise or lower the signal. In outline: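 Differentiated HepaRG cells in serum-free induction medium exposed 48 h to eight half-log concentrations up to 100 uM, 0.5% DMSO, in duplicate. ABCC2 mRNA measured by qRT-PCR (TaqMan, Fluidigm), normalized to ACTB, GAPDH and POLR2A. Fitted in both directions against DMSO.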

Read-out in assay [12]: Broad substrate specificity ATP-binding cassette transporter ABCG2 (Homo sapiens) (UniProt Q9UNQ0)
The assay can be described thus: LTEA_HepaRG_ABCG2: Life Technologies and Expression Analysis (LTEA) Assay for ABC Transporter (ABCG2) using HepaRG (AID 2283465). Conditions: mRNA level, 48 h; actives raise or lower the signal. The essentials: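 Read-out is ABCG2 mRNA induction or loss quantified by qRT-PCR after 48 h chemical treatment of human HepaRG cells, normalized to three housekeeping genes. Concentrations reached 100 uM top in half-log steps; fitting was bidirectional against 0.5% DMSO.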

Read-out in assay [13]: ATP-citrate lyase (ACLY), ACLY (gene 47)
The assay can be described thus: LTEA_HepaRG_ACLY: Life Technologies and Expression Analysis (LTEA) Assay for ATP-citrate lyase (ACLY) using HepaRG (AID 2283466). As to conditions: mRNA level, 48 h; actives raise or lower the signal. The essentials: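 HepaRG, 48 h exposure, 8-pt half-log dilutions (top 100 uM), 0.5% DMSO. Readout: ACLY mRNA, TaqMan qRT-PCR, housekeeping-normalized (ACTB/GAPDH/POLR2A). Bidirectional curve fit vs DMSO.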

Read-out in assay [14]: Alkaline Phosphatase, Placental (ALPP) gene, ALPP (gene 250)
The assay can be described thus: LTEA_HepaRG_ALPP: Life Technologies and Expression Analysis (LTEA) Assay for Alkaline Phosphatase, Placental (ALPP) gene using HepaRG (AID 2283468). Conditions: mRNA level, 48 h; actives raise or lower the signal. In outline:
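HepaRG cells plated 48 h, then exposed in duplicate for 48 h in serum-free induction medium to 8-point half-log series from 100 uM in 0.5% DMSO. ALPP mRNA by TaqMan qRT-PCR, normalized to ACTB/GAPDH/POLR2A; bidirectional fit versus DMSO.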

Read-out in assay [15]: Bcl-2 (BAD) gene, BAD (gene 572)
Nature of the assay: LTEA_HepaRG_BAD: Life Technologies and Expression Analysis (LTEA) Assay for Bcl-2 (BAD) gene using HepaRG (AID 2283469). Conditions: mRNA level, 48 h; actives raise or lower the signal. In outline:
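BAD transcript change, measured by qRT-PCR against three housekeeping genes and fitted in both directions relative to 0.5% DMSO, after 48 h chemical treatment of human HepaRG liver cells at concentrations up to 100 uM.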

Read-out in assay [16]: Bcl-2 (BAX) gene, BAX (gene 581)
The assay can be described thus: LTEA_HepaRG_BAX: Life Technologies and Expression Analysis (LTEA) Assay for Bcl-2 (BAX) gene using HepaRG (AID 2283470). Conditions: mRNA level, 48 h; actives raise or lower the signal. In outline:
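HepaRG (human liver), 48 h exposure, duplicate wells. 8-pt curve, half-log from 100 uM, 0.5% DMSO. BAX transcript by TaqMan qRT-PCR; ACTB/GAPDH/POLR2A normalization; gain or loss vs DMSO baseline.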

Read-out in assay [17]: adenosine kinase (ADK) gene, ADK (gene 132)
Nature of the assay: LTEA_HepaRG_ADK: Life Technologies and Expression Analysis (LTEA) Assay for adenosine kinase (ADK) gene using HepaRG (AID 2283471). Conditions: mRNA level, 48 h; actives raise or lower the signal. The essentials:
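ADK expression quantified by qRT-PCR, normalised to three housekeeping genes, after 48 h exposure of HepaRG cells to eight concentrations (top 100 uM, half-log steps, duplicate, 0.5% DMSO). Up- or down-regulation fitted relative to vehicle.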

Read-out in assay [18]: Alpha-fetoprotein (AFP) gene, AFP (gene 174)
Nature of the assay: LTEA_HepaRG_AFP: Life Technologies and Expression Analysis (LTEA) Assay for Alpha-fetoprotein (AFP) gene using HepaRG (AID 2283472). Conditions: mRNA level, 48 h; actives raise or lower the signal. In outline: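 HepaRG, single lot; 48 h post-plating -> serum-free induction medium; cpd 8-pt, 100 uM top, half-log, 0.5% DMSO, duplicate, 48 h. RNA -> qRT-PCR AFP, norm ACTB/GAPDH/POLR2A. Bidirectional fit vs DMSO.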

A short description of assay [19]: CEETOX_H295R_TESTO: CeeTox H295R High-throughput Steroidogenesis Assay for Testosterone (TESTO) (AID 2283457). As to conditions: actives raise or lower the signal. The essentials: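 H295R adrenal cells, passage ≤10, exposed to chemicals for 48 h. Testosterone in medium measured by MTBE extraction and HPLC-MS/MS against a 7-point standard curve. Bidirectional fit versus DMSO; MTT viability checked in the same wells.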

Read-out in assay [20]: Peroxisomal acyl-coenzyme A oxidase 1 (ACOX1) gene, ACOX1 (gene 51)
The assay can be described thus: LTEA_HepaRG_ACOX1: Life Technologies and Expression Analysis (LTEA) Assay for Peroxisomal acyl-coenzyme A oxidase 1 (ACOX1) gene using HepaRG (AID 2283467). Conditions: mRNA level, 48 h; actives raise or lower the signal. The essentials: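 Measured by qRT-PCR against three housekeeping genes: ACOX1 transcript change in human HepaRG cells after 48 h dosing. Concentrations ran up to 100 uM in half-log steps. Curves were fitted bidirectionally relative to 0.5% DMSO.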

The source made the active and inactive calls. The calls were made as follows: active = hit-call score of the fitted dose curve at least 0.9, where 1 is the maximum; inactive = score below 0.9.

Sequence of Broad substrate specificity ATP-binding cassette transporter ABCG2 (Homo sapiens) (Q9UNQ0 whole entry, looked up): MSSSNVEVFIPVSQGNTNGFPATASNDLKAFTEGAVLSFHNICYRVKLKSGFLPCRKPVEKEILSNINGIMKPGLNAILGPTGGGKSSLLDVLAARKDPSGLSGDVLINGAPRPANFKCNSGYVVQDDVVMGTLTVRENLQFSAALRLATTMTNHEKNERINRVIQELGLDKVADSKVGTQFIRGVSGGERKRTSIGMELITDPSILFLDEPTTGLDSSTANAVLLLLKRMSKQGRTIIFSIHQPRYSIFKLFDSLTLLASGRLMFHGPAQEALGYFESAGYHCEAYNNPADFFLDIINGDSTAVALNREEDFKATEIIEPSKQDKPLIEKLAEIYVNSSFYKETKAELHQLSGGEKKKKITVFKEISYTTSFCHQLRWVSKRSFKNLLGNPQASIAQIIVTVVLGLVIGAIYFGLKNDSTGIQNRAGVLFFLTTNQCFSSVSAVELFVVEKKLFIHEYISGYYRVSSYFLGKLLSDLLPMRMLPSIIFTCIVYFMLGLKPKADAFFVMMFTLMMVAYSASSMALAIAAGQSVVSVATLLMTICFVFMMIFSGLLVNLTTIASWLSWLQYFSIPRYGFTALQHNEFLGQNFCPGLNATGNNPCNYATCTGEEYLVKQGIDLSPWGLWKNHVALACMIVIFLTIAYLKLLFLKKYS

Broadly, the AC50 is the concentration at which the activity in the assay is half-maximal. On to `CCOC(=O)[C@]1(c2ccccc2)Oc2ccccc2[C@@H]1N`, for which the AC50 in assay [1] is 78.6 µM (active); in [2] it was 13 µM (active); in assay [4], 83.3 µM (active); in assay [5], 76.2 µM (active); in assay [8], 76.8 µM (active); in [10], 78.7 µM (active). Moreover, the AC50 in assay [11] is 82.2 µM (active); in assay [12], 50 µM (active); in assay [14] it was 50 µM (active); in [16] it was 75.7 µM (active). In addition, the outcome in assay [3], in assay [6], in assay [7], in [9], in assay [13] and in assay [15] was inactive. For the same compound, the compound was classed as inactive in [17] and in assay [18].

As for `Cc1cc(N=Nc2ccccc2C)ccc1N`, the AC50 was 4.86 µM (active) in assay [1]; 1.05 µM (active) in assay [2]; 2.75 µM (active) in assay [3]; 12.5 µM (active) in assay [4]; 3.52 µM (active) in [5]; 5.56 µM (active) in [6]. The AC50 in assay [9] was 13 µM (active); in assay [10], 4.58 µM (active); in assay [11], 3.17 µM (active); in [13], 0.387 µM (active); in assay [20], 2.57 µM (active); in [14], 12.6 µM (active). Moreover, the figures for the AC50 in [17] and in assay [18] were 4.93 µM (active) and 4.69 µM (active), respectively. For the same compound, the outcome in [19], in assay [12] and in [15] was inactive.

The record behind these values is PubChem BioAssay (EPA / NIEHS).
